Measured values: the supplement of paper PMC4894684
Structures can show the parent of a compound that is named as a salt. ± gives the standard deviation of the averaged measurements.

test system: Toxoplasma gondii RH (in HFF); assay: parasite growth relative to the screen mean (all compounds = 100%); higher = less inhibition of parasite growth; settings: 5 µM; 72 h; oxygen 21 %
How it was run: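 Library compounds, held as 10 mM DMSO stocks, were pinned to 5 µM final onto confluent human foreskin fibroblasts in 96-well plates. The cells were infected within 2 h with RH β-Gal–GFP Toxoplasma (MOI 1:5), grown 72 h at 21% O2, and assayed for parasite number by CPRG β-Gal using in-plate standard curves. Growth is reported relative to the screen mean, in which all compounds = 100%, averaged over two screens, and CellTiter-Blue checked uninfected host-cell viability.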

Structure (SMILES) | parasite growth
c1ccc(C(O[C@@H]2CCCN(CCc3ccc4c(c3)OCO4)C2)c2ccccc2)cc1 [Zamifenacin fumarate] | 128 ± 20%
C[N+](C)(C)CCCCCNCC12CC3CC(CC(C3)C1)C2 | 120 ± 3.1%
CO[C@@H]1[C@H](O)[C@@H](CO)O[C@H]1n1cnc2c(NC3CCCCC3)ncnc21 | 103 ± 24%
COc1ccc(CCN(C)CCCOc2ccc(S(=O)(=O)c3c(C(C)C)c4ccccc4n3C)cc2)cc1OC | < 0%
CC1=NN(c2ccccc2)C(=O)C1 | 133 ± 8.7%
N#C/C(=C\c1ccc(O)c(O)c1)C(=O)NCCCCc1ccccc1 | 155 ± 18%
Oc1cc2c(c(Cl)c1O)CCNCC2c1ccccc1 (stereo not drawn) | 103 ± 32%
CCOC(=O)c1cnc2c(cnn2CC)c1NN=C(C)C [Etazolate hydrochloride] | 127 ± 21%
Cn1nnc2c(C(N)=O)ncn2c1=O [Temozolomide] | 89.4 ± 4.9%
O=C(c1ccc(F)cc1)C1CCN(CCCCc2ccccc2)CC1 [4-(4-Fluorobenzoyl)-1-(4-phenylbutyl)-piperidine oxalate] | 110 ± 7.6%
O=C(O)C=C1CCCc2ccccc2C1O (stereo not drawn) | 112 ± 16%
CCCC1O[C@@H]2C[C@H]3[C@@H]4CCC5=CC(=O)C=C[C@]5(C)[C@H]4[C@@H](O)C[C@]3(C)[C@]2(C(=O)CO)O1 (stereo partly drawn) [Budesonide] | 138 ± 12%
CC(C)N1Cc2cc(S(C)(=O)=O)ccc2N(CCN2CC=C(c3c[nH]c4cc(F)ccc34)CC2)S1(=O)=O | 181 ± 36%
CN(CCOc1ccc(-c2ccc3c(c2)OCO3)cc1C(C)(C)C)CC(=O)O | 110 ± 38%
Cl/C(=C\n1cncn1)c1ccc(Cl)cc1Cl [Loreclezole hydrochloride] | 146 ± 12%
COC(=O)[C@H](NC(=O)c1cc(-c2ccccc2)nc2ccccc12)c1ccccc1 | 112.7 ± 0.18%
CC1(COc2ccc(CC3SC(=O)NC3=O)cc2)CCCCC1 (stereo not drawn) [Ciglitazone] | 100 ± 22%
CC(=O)NCC(=O)N[C@H](CCC(=O)O)C(=O)O [N-Acetylglycyl-D-glutamic acid] | 132 ± 22%
O=c1[nH]c2cc(Cl)ccc2c(O)c1-c1cccc(Oc2ccccc2)c1 | 103 ± 19%

Structure (SMILES) | parasite growth
CCCCCCCCCCC(C)(C)C(=O)Nc1c(OC)cc(OC)cc1OC | 27.8 ± 5.4%
O=C(Nc1ccccc1)c1cc([N+](=O)[O-])ccc1Cl | 103 ± 18%
NC(=O)CCCCn1ccc(NC(N)=NCC(F)(F)F)n1 | 95.1 ± 10%
CC(C)c1ccccc1S(=O)(=O)c1cc(N)c2ncccc2c1[N+](=O)[O-] | 88.4 ± 2.1%
O=c1[nH]ccc2c(S(=O)(=O)N3CCCNCC3)cccc12 [HA 1100 hydrochloride] | 122 ± 10%
COC1CCC(C(=O)c2ccc3nc4c(cc3c2)CCCO4)CC1 (stereo not drawn) | 136 ± 27%
CNC(=O)[C@H]1O[C@@H](n2cnc3c(NCc4cccc(I)c4)ncnc32)[C@H](O)[C@@H]1O | 117 ± 14%
Cc1ccc2c(c1)c1c3n2CCNC3CCC1 (stereo not drawn) [Pirlindole mesylate] | 152 ± 16%
O=C(O)COc1cccc(-c2ocnc2-c2nc(-c3ccccc3)c(-c3ccccc3)o2)c1 | 62.8 ± 28%
OC(CN1CCC(Cc2ccc(F)cc2)CC1)c1ccc(Cl)cc1 (stereo not drawn) [Eliprodil] | 93.6 ± 21%
CN(C)CCCC1(c2ccc(F)cc2)OCc2cc(C#N)ccc21 (stereo not drawn) [Citalopram hydrobromide] | 122 ± 3.6%
CN(C)CCCSc1ccccc1NC(=O)/C=C/c1ccccc1 [Cinanserin hydrochloride] | 120 ± 9.6%
COc1[nH]c2ccc(F)cc2c1C(=O)OCC1CCN(CCNS(C)(=O)=O)CC1.NS(=O)(=O)O | 80.2 ± 32%
C[C@@H](CN1CC(=O)NC(=O)C1)N1CC(=O)NC(=O)C1 [Dexrazoxane hydrochloride] | 102 ± 13%
COc1ccc(NS(=O)(=O)c2ccc(I)cc2)cc1N1CCN(C)CC1 | 122 ± 17%
COc1cc(COc2cc(N)c(Cl)cc2C(=O)CCC2CCN(CCNS(C)(=O)=O)CC2)cc(OC)c1 | 28.1 ± 16%
CC1(C)CC(=O)C(C2C3=C(CC(C)(C)CC3=O)Oc3ccccc32)C(=O)C1 (stereo not drawn) | 127 ± 18%
Clc1ccccc1CNCC1CCC(CNCc2ccccc2Cl)CC1 (stereo not drawn) | 38.9 ± 23%
COc1cc(N)c(Cl)cc1C(=O)NC1CCN(CCCOc2ccc(F)cc2)CC1OC (stereo not drawn) [Cisapride] | 20.8 ± 7.1%
